For test [1], the target named is Cellular tumor antigen p53 (Homo sapiens) (UniProt P04637). Kind of test: Primary qHTS for small molecule compounds that upregulate eGFP-tagged delta133p53alpha (in N-terminal) cells. (AID 2060322). Also: nearly all actives have a fitted effect of over 75% in size. Also: potency is read from the fitted curve at half-maximal effect.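 As to activation: cells pre-induced with doxycycline then dosed without doxycycline; series mostly up to about 56 µM; 0% = DMSO vehicle and 100% = reference activator.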 Particulars: NCI-H358 eGFP-delta133p53alpha fluorescence, 24 h; activation: active compounds read high. Put shortly:
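NCI-H358 cells pre-induced 24 h with 10 ng/ml doxycycline for eGFP-delta133p53alpha, plated dox-free and exposed 24 h at 37C to titrated compounds. Fixed, Hoechst-stained; gated GFP peak intensity by laser scanning cytometry, normalized to DMSO (0%) and 57.5 uM 5-azacytidine (100%).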
For orientation: Quantitative high-throughput screening tests each substance at several concentrations.

For test [2], the target named is Aldehyde dehydrogenase, mitochondrial (Homo sapiens) (UniProt P05091). Kind of test: qHTS for Inhibitors of the Aldehyde Dehydrogenase Family (ALDH2) Primary screen (AID 2061308).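 Also: plate controls were vehicle for no effect and reference inhibitor for full effect; nearly all actives have a fitted effect of over 55% in size.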
The target in test [3] is Retinaldehyde dehydrogenase 3 (Homo sapiens) (UniProt P47895). Briefly: qHTS for Inhibitors of the Aldehyde Dehydrogenase Family (ALDH1A3) Primary screen (AID 2061315).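 Also: plate controls were DMSO vehicle for no effect and reference inhibitor for full effect.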
Test [4] can be described thus: BET inhibitor-based combinations targeting novel dependencies in MECOM-rearranged (r) AML: SET-2 cell line (AID 2202231). Also: nearly all actives have a fitted effect of over 35% in size. Also: potency is read from the fitted curve at half-maximal effect.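 As to viability: plate controls were DMSO treated cells for no effect and wells without cells for full effect.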 Conditions: SET-2 AML cells viability, CellTiter-Glo luminescence, 48 h; viability: active compounds read low, concentration not given here. Put shortly: (§1)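 Luminescent ATP readout (CellTiter-Glo) after 48 hr drug exposure gives viability. Curves span 11 concentrations and are normalized to DMSO and empty wells. Activity is reported as area under the curve and its Z-transform within each cell line.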

Test [5] in a line: BET inhibitor-based combinations targeting novel dependencies in MECOM-rearranged (r) AML: OCI-AML3 cell line (AID 2202232). Also: nearly all actives have a fitted effect of over 35% in size. Also: potency is read from the fitted curve at half-maximal effect. Conditions: Potency: OCI-AML3 viability. Put shortly: as §1
Test [6] can be described thus: BET inhibitor-based combinations targeting novel dependencies in MECOM-rearranged (r) AML: MV-4-11 cell line (AID 2202233). Also: nearly all actives have a fitted effect of over 45% in size. Also: potency is read from the fitted curve at half-maximal effect. Put shortly:
(§2)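 Luminescent ATP readout (CellTiter-Glo, 15 min at room temperature) after 48 hr drug exposure gave viability. Dose-response curves, normalized to DMSO and empty-well controls, were summarized as area under the curve and its mean-centred Z-score.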

Test [7] can be described thus: BET inhibitor-based combinations targeting novel dependencies in MECOM-rearranged (r) AML: HNT-34 cell line (AID 2202234). Also: nearly all actives have a fitted effect of over 35% in size. Also: potency is read from the fitted curve at half-maximal effect. An outline of the steps:
as §2

Test [8] in a line: BET inhibitor-based combinations targeting novel dependencies in MECOM-rearranged (r) AML: UCSD-AML1 cell line (AID 2202235). Also: nearly all actives have a fitted effect of over 40% in size. Also: potency is read from the fitted curve at half-maximal effect. An outline of the steps: as §2
A short description of test [9]: BET inhibitor-based combinations targeting novel dependencies in MECOM-rearranged (r) AML: AML-191 cell line (AID 2202236; also: nearly all actives have a fitted effect of over 35% in size; also: potency is read from the fitted curve at half-maximal effect). Put shortly: as §1
Test [10] is described as follows: BET inhibitor-based combinations targeting novel dependencies in MECOM-rearranged (r) AML: AML-194 cell line (AID 2202237; also: nearly all actives have a fitted effect of over 40% in size; also: potency is read from the fitted curve at half-maximal effect). An outline of the steps: as §1

SMILES strings stand for the structures. “And” between values parts separate entries of the source, which are not always exact repeats. Equal values may be shown once. Results filed as inconclusive are left out. Values without a mark were called inactive. The source made the active and inactive calls. Calls follow the shape of the dose curve; as a rule, active = well fitted curve in the direction sought with a large enough effect; inconclusive = small, poorly fitted or top-dose-only effect, or another doubt; inactive = no such curve, though single readings can be large; an effect the other way counts as inactive or inconclusive.

Chain of Cellular tumor antigen p53 (Homo sapiens) (P04637 whole entry, looked up): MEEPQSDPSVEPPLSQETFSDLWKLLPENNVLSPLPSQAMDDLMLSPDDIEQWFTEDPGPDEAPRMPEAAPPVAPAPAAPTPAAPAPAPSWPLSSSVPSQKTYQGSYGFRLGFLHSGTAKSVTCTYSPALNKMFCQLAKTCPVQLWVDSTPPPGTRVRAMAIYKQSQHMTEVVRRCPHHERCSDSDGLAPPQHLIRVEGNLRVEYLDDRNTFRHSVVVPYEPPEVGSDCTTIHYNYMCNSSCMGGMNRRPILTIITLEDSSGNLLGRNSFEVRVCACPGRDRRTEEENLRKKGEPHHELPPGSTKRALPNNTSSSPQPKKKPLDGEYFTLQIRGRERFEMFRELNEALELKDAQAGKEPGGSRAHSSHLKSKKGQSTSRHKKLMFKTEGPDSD

For the compound `CC1(C)[C@@H](O)CC[C@]2(C)[C@H]3C(=O)C=C4[C@@H]5C[C@@](C)(C(=O)O)CC[C@]5(C)CC[C@@]4(C)[C@]3(C)CC[C@@H]12`, the activation in test [1] was 29.7%. For the same compound, the Potency entry in test [2], in test [3], in test [5], in test [6], in test [7] and in test [8] was “inactive” throughout. Moreover, the Potency result in [9] and in test [10] was “inactive” in each case. The viability in test [4] is 112%.
For the compound `Cc1ncc(NC(=O)c2ccc(CN3CCN(C)CC3)c(C(F)(F)F)c2)cc1Nc1nccc(-c2cccnc2)n1`, the Potency was 23.9 µM (active) in test [1]; 23.5 µM (active) in test [4]; 14.8 µM (active) in test [5]; 3.32 µM (active) in test [6]; 0.0295 µM (active) in [7]; 18.6 µM (active) in [9]. Moreover, in test [10], the Potency was 23.5 µM (active). Besides, the Potency entry in test [2], in test [3] and in test [8] was “inactive” throughout.
Take `CCc1cc(C(N)=O)ccc1-n1nc(C(C)C)c2c(-n3cnc(-c4cnn(C)c4)c3)ccnc21`: in [1], the activation was 4.33%. Besides, the Potency result in test [2] and in test [3] was “inactive” in each case. Further, the Potency in [4] is 2.95 µM (active); in [5], 1.86 µM (active); in test [6], 0.662 µM (active); in test [7] it was 1.32 µM (active); in [8], 1.86 µM (active); in test [9], 1.66 µM (active). Also, the Potency in test [10] was 1.48 µM (active).
With `O=C1CCC[C@@H]2[C@H]3CCC[N+]4([O-])CCC[C@@H](CN12)[C@@H]34` (some centres undefined), the activation in [1] is 7.08% and -17.9%. For the same compound, the Potency entry in test [2], in test [3], in [5], in test [6], in test [7] and in [8] was “inactive” each time. Further, in test [10], the Potency entry is “inactive”. Besides, the viability in test [4] was 118%.
For the compound `c1cc(-c2cnn3cc(-c4ccc(N5CCNCC5)cc4)cnc23)c2cccnc2c1`, the Potency in [1] is 15.1 µM (active); in test [4], 5.25 µM (active); in test [5], 16.6 µM (active); in test [6], 3.32 µM (active); in test [7], 11.8 µM (active); in [8], 8.33 µM (active). Besides, the values for the Potency in [9] and in [10] were 4.68 µM (active) and 2.95 µM (active), respectively. Besides, the Potency entry in [2] and in [3] was “inactive” throughout.

The term viability denotes a read-out of living cells in per cent, often relative to untreated cells.

(Values after PubChem BioAssay (NCATS).)
